CCHF vOTU inh – CCHFV vOTU protease inhibition; Pep-AMC fluorescence; inhibition, % at 11.5 µM; 0.55% of 370,000 active; AID 651958; in the data active = inhibition above about 30%; also: 0% = vehicle wells with enzyme and 100% = no enzyme wells
3CLpro inhibitor – SARS-CoV 3CLpro protease inhibition; P0C6X7; 0.14% of 290,000 active; inhibition, % at 6 µM; recombinant SARS-CoV 3CLpro, quenched FRET peptide cleavage; in the data active = inhibition above about 12%
BoNT-A LC inh2 – blocks Botulinum neurotoxin A light chain protease; inhibition, % at 10 µM; AID 588499; 0.17% of 360,000 active; multiplex microsphere protease substrate cleavage, flow cytometry; also: plate controls were buffer without enzyme for full effect and enzyme alone for no effect
BoNT-F LC inh – BoNT F light chain protease inhibition; Multiplex microsphere protease cleavage assay, flow cytometry; inhibition, % at 10 µM; 0.22% of 360,000 active; in the data active = inhibition above about 35%, passing the limit was not always enough; inconclusive = no clear call, values can overlap the other calls; also: plate controls were buffer without enzyme for full effect and enzyme alone for no effect
Anthrax LF inh2 – inhibitors of Bacillus anthracis lethal factor protease. 0.12% of 360,000 active. inhibition, % at 10 µM. P15917. AID 588501. multiplex microsphere protease cleavage assay, LF; also: plate controls were buffer without enzyme for full effect and enzyme alone for no effect
Bead autofluor – flagged as autofluorescent in microsphere protease counterscreen; 3.1% of 360,000 active; compound autofluorescence counterscreen, microsphere flow cytometry; stronger effect = higher value; fluorescence intensity (no concentration beside the values); in the data active = fluorescence intensity above about 16000; inconclusive = no clear call, values can overlap the other calls
Numbers without * were called inactive; ? = inconclusive; / = not tested or not shown; ! = not confirmed by another sample. In the library only some 3.9% were active in any assay of this set; here they are far more common. Rule as the data show it, unless noted: active = inhibition above about 30%; inconclusive = no clear call, values can overlap the other calls; inactive = below that.

SMILES	CCHF vOTU inh	3CLpro inhibitor	BoNT-A LC inh2	BoNT-F LC inh	Anthrax LF inh2	Bead autofluor
Cc1ccc2c(c1)N(CCCC(=O)NCc1cccs1)C(=O)CO2	-10.9	/	/	/	/	/
CCc1c(C)sc(NC(=O)c2cc(-c3cc(OC)ccc3OC)on2)c1C#N	-5.3	2.1	4.2	5.7	-1.6	21969*
CC(C)C[C@H]1COc2cc(N3CCCC3)ccc2S(=O)(=O)N1C	0.4	/	/	/	/	/
Cc1cc(NC(=O)c2ccc(Cl)cc2)ccc1NC(=O)c1ccccc1Cl	3.4	-1.7	4.1	37.1*	-12.5	2820
O=C(c1cc(F)ccc1F)N1CCC(Oc2cccnc2)CC1	1.7	/	/	/	/	/
CCOC(=O)c1ccccc1NC(=O)CSc1nnc(COc2ccccc2C)n1C	14.5	2.3	?	7.0	-1.2	17960*
COc1ccc(C(=O)c2nc3c(n2O)CCCC3)cc1OC	14.2	0.9	-2.7	-21.0	-1.2	4898
O=C(NCCc1ccc(F)cc1)c1cccc2c1C(=O)c1ccc(N3CCC(Cc4ccccc4)CC3)cc1S2(=O)=O	/	/	22.0	30.5	40.7*	8857
O=C(NCC1COc2ccccc2O1)c1ccc(NC(=O)c2cccc(F)c2)cc1 (centres undefined)	-1.1	/	/	/	/	/
CN(CC(=O)NC1CCCCC1)S(=O)(=O)c1ccc(Cl)cc1	-5.2	-1.4	1.0	10.4	7.6	6633
CCOc1ccc(C(=O)/C=C/c2cn(CN3CCN(C)CC3)c3ccccc23)cc1	10.8	2.8	0.7	-12.6	-0.5	12343
Cc1cccc(C)c1N1CCN(c2nc(N(C)C)oc(=O)c2C#N)CC1	-2.4	-1.7	0.3	2.3	0.8	23077*
CN(c1c2c(nc3ncnn13)CCCC2)C1CCCCC1	2.1	/	/	/	/	/
CC(=O)Nc1nc(=S)n(-c2ccccc2)[nH]1	3.4	-1.3	2.0	2.0	0.0	22526*
Cc1cc(C)cc(C(=O)OCCN(C)C2CN(Cc3cn(Cc4ccc([N+](=O)[O-])cc4)nn3)S(=O)(=O)C2)c1 (centres undefined)	0.4	/	/	/	/	/
CN(Cc1ccccc1)Cc1c(F)cccc1F	-5.3	-3.3	-1.7	2.9	-6.3	22850*
CCC1=Nc2ccc(Br)cc2C(c2ccccc2)N1CC(=O)OC (centres undefined)	6.9	3.3	1.1	-0.1	3.6	4014
COc1ccc(S[C@]2(C(=O)NCCc3ccccc3)CC(=O)N[C@@H]2c2ccc(OC)cc2)cc1	13.7	/	/	/	/	/
Cc1nn(C)cc1C(=O)Nc1cc(Oc2ccc(Cl)cc2)cc([N+](=O)[O-])c1	/	5.6	0.4	4.4	-0.8	9504
COc1ccc(Cn2ccc3ccc(-c4ccc5ccn(C(=O)c6cccc(OC)c6)c5c4)cc32)cc1	-6.2	/	/	/	/	/
CCN(CC)S(=O)(=O)c1ccc(Cl)c(C(=O)Nc2nnc(C)s2)c1	-3.4	-1.0	?	-7.6	-5.7	23810*
COc1ccc(N(CC(=O)Nc2cc(C(=O)O)ccc2C)S(=O)(=O)c2c(C)noc2C)cc1	-8.9	-2.1	-1.9	-2.7	-9.0	16981*
O=C(/C=C/c1ccco1)Nc1sc2c(c1C(=O)O)CCC2	-1.4	6.2	-1.4	-4.4	-4.0	16426*
Cc1occc1C(=O)NCCc1ccc(Cl)cc1	3.1	-2.2	-1.5	-2.5	-5.4	20471*
COc1ccc(-c2cc(C(=O)N3CCCCC3)no2)cc1OC	-8.1	1.4	-0.6	-1.4	-0.4	23544*
SMILES	CCHF vOTU inh	3CLpro inhibitor	BoNT-A LC inh2	BoNT-F LC inh	Anthrax LF inh2	Bead autofluor
CCCCCCCCN1C(=O)[C@@H](CC(=O)NCc2ccccc2)C[C@@]2(C(=O)OC)C1=C[C@H](COCc1ccccc1)O[C@@H]2C	23.6	/	/	/	/	/
C/C(=N/NC(=O)CSc1nnc(-c2ccccc2)n1-c1ccc(Cl)cc1)c1cccc(O)c1	3.1	/	/	/	/	/
CC(=O)CC[C@H]1CC[C@]2(CCCN(C(=O)c3ccc4ccccc4n3)C2)O1	13.5	/	/	/	/	/
CCOC(=O)CSc1nc2c(c(=O)[nH]c(=O)n2C)n1CCCc1ccccc1	10.7	1.5	-1.7	-2.7	-1.6	22767*
CCCc1ccc(Oc2cc(N3CCOCC3)nc(-c3ccccc3)n2)cc1	/	4.0	0.6	-0.6	-1.7	23308*
Cc1ccc(-c2csc3nc(C)n(N)c(=O)c23)o1	-17.4	5.2	?	0.1	-0.9	22183*
Cc1ccc(S(=O)(=O)CC(C)N2CCOCC2)c(S(=O)(=O)CC(C)N2CCOCC2)c1 (centres undefined)	1.1	-2.9	-0.2	-3.1	1.6	23181*
CCCCCCCCN1C(=O)[C@@H](CC(=O)NCCCOC)C[C@@]2(C(=O)OC)C1=C[C@H](COCc1ccccc1)O[C@@H]2C	15.1	/	/	/	/	/
CCCC(=O)Nc1ccc(NC(=O)c2ccco2)c(OC)c1	-12.0	-1.0	-0.6	1.7	1.1	11080
CCc1cccc(C)c1NC(=O)c1cc(C)oc1C	/	2.1	1.5	-0.4	-3.8	22641*
Cc1cc(S(=O)(=O)NCc2ccc(S(N)(=O)=O)cc2)c(C)s1	-1.2	-0.1	2.6	-1.8	-2.0	21825*
COc1ccccc1N1CCN(C(c2cc3cc(C)ccc3[nH]c2=O)c2nnnn2C2CCCC2)CC1 (centres undefined)	-4.4	-1.4	1.9	2.7	0.4	21854*
C=CCn1c(SCC(=O)c2cccs2)nc2sc(CC)cc2c1=O	-8.7	2.5	1.8	4.7	1.3	22827*
C=CCn1c(SCc2ccccc2)nc(O)cc1=O	8.2	6.5	1.1	-0.7	0.4	4153
Cc1cc(C(=O)NCc2ccccc2)c(=O)[nH]c1C	-38.4	4.9	-3.6	-5.8	-8.4	23927*
COC(=O)[C@H]1C[C@@]2(N3CCCCC3)c3ccccc3N[C@H]2N1S(=O)(=O)c1ccc([N+](=O)[O-])cc1	1.0	/	/	/	/	/
Cc1ncoc1C(=O)Nc1cccc(Cl)c1C	-15.5	-3.5	-3.5	-1.6	-0.8	23395*
Cn1c(COc2ccccc2)nnc1SCC(=O)Nc1ccc(S(=O)(=O)Nc2nccs2)cc1	5.2	/	/	/	/	/
CC(=O)c1ccc(N2CCN(C(=O)COc3ccc4c(c3)CCC4)CC2)cc1	3.0	-1.1	-1.2	-6.8	-3.4	5471
Cc1ccc(NC(=S)N/N=C/c2ccc([N+](=O)[O-])s2)cc1	20.9	-2.8	47.3*	-2.3	27.0	2722
COc1ccccc1NC(=O)c1nnn(Cc2ccccc2)c1NC(C)=O	0.9	3.0	-2.6	-4.9	-3.5	24511*
Cc1oc(C(=O)Nc2ccc(C(=O)O)cc2)cc1COc1ccccc1	-4.8	5.5	-1.1	-3.0	-3.3	16440*
N#Cc1c(N)nc2c(c1-c1ccccc1)CCCC2	-0.7	6.1	?	2.6	-8.9	21448*
CC(COc1ccc(C#N)cc1)CN1CCC(C(O)(c2ccccc2)c2ccccc2)CC1 (centres undefined)	4.5	/	/	/	/	/
CCCCN(CCCNC(=O)Cn1nc(CC)n2c(cc3sc(C)cc32)c1=O)Cc1ccccc1	19.3	0.5	-0.5	-2.4	-2.5	4444
SMILES	CCHF vOTU inh	3CLpro inhibitor	BoNT-A LC inh2	BoNT-F LC inh	Anthrax LF inh2	Bead autofluor
COc1ccc(Nc2nnc(-c3ccc(N4CCOCC4)c([N+](=O)[O-])c3)c3ccccc23)cc1	10.0	-4.0	-8.6	-9.7	-3.9	22975*
CC(C)(C)OC(=O)N[C@@H](Cc1ccccc1)c1nnc(SCC(=O)O)o1	-11.5	1.2	0.6	-1.0	11.9	6783
COC(=O)[C@]12C[C@H](CC(=O)NCC3CCCCC3)C(=O)N(Cc3ccccc3)C1=C[C@H](COCc1ccccc1)O[C@@H]2C	5.0	/	/	/	/	/
COC(=O)C[C@@H]1CC[C@H]2[C@@H](COc3ccc(NC(=O)c4ccc(C(F)(F)F)cc4)cc3C(=O)N2C)O1	4.8	/	/	/	/	/
COC(=O)[C@H](Cc1ccccc1)NP(=O)(OC)[C@@H](C)NC(=O)OCc1ccccc1 (some centres undefined)	-2.8	/	/	/	/	/
COc1cc(NC(=O)c2noc(C)c2[N+](=O)[O-])c(OC)cc1Cl	-6.9	0.1	-1.3	4.1	0.2	5565
